# Lassa entry inh – qHTS for Inhibitors of binding or entry into cells for Lassa Virus; Lassa virus pseudotype entry inhibition, cell reporter; Potency, µM (highest dose often 37.9 µM), usual class: inhibitors; 300,000 compounds, 1.2% hits; calls by dose curve; tested in HEK293 cells; also: nearly all actives have a fitted effect of over 50% in size
# HCV inhibitor – qHTS Assay for Inhibitors of Hepatitis C Virus (HCV); Huh7.5.1 HCVcc-Cre infection, luciferase reporter, 44 h; 340,000 compounds, 3.4% hits; Potency, µM (titrated, usually from 41.8 µM), actives largely listed as inhibitors; AID 651820, 2012; active = well fitted inhibition curve with a large enough effect; inconclusive = small, poorly fitted or top-dose-only effect, or another doubt; inactive = no such curve, though single readings can be large or run the other way
#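 Luciferase read-out (15 sec integration) after a 15 min room-temperature substrate step quantifies HCVcc-Cre infection. Cells, 1,000 per well, had compound added 4 h post-plating, then virus at ~0.5 moi, and were cultured 44 h.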
# Marburg entry inh – qHTS for inhibitors of binding or entry into cells for Marburg Virus | 300,000 compounds, 1.8% hits | Marburg virus pseudotyped entry inhibition, cell reporter | Potency, µM (doses to about 37.8 µM), usual class: inhibitors; calls by dose curve; tested in HEK293 cells
# HCMV inh – qHTS Assay for inhibitors of the human cytomegalovirus (HCMV) | 410,000 compounds, 4.5% hits | HFF cells, HCMV-luciferase reporter, 72 h; active compounds read low | activity change, negative = inhibition, % at 57.5 µM; in the data active = activity change below about -60%; inconclusive = no clear call, values can overlap the other calls; inactive = above about -39%
#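 Luciferase read-out from HCMV-luciferase-infected HFFs (MOI 1 PFU/cell) 72 h post infection at 37C; compounds added after 16 h cell attachment; activity normalized between buffer-only basal and Salinomycin (10uM) inhibitor controls.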
# FMDV inh – High Throughput Screening for Foot and Mouth Disease Virus Antivirals; FMDV antiviral cell-based qHTS; Potency, µM (highest dose often 57.9 µM), actives largely listed as inhibitors; 410,000 compounds, 1.2% hits; AID 1159524, 2015; calls by dose curve; tested in HEK293T cells; also: read-out not given here; nearly all actives have a fitted effect of over 45% in size
# Hits are given with their value; n = inactive; u = inconclusive; x = not tested or not shown; ! = not active in a repeat; [ ] = dose if it differs, or a comment. The list is not random: actives were taken first. Their share in the collection is about 7.9%.
SMILES,Lassa entry inh,HCV inhibitor,Marburg entry inh,HCMV inh,FMDV inh
COC(=O)c1ccc(OCC(O)CN2CCc3cc(OC)c(OC)cc3C2c2ccccc2)cc1 (stereo not given),u,7.94µM,u,n,u
CCN(C(=O)c1ccc2c(=O)n3c(nc2c1)CCCCC3)c1cc(C)ccc1C,n,x,n,n,n
COc1ccc(/C=C2\SC(=O)N(CCC(=O)N3CCCCC3CCO)C2=O)cc1 (stereo not given),n,u,n,n,n
COc1cc(/C=C(/C#N)c2nc(-c3cc4ccccc4oc3=O)cs2)cc([N+](=O)[O-])c1O,x,x,x,-87,x
CN(C)c1ncnc2ccc(-c3ccccc3C(F)(F)F)cc12,x,x,x,x,n
O=C(CCl)Nc1cn(-c2ccccc2)nc1-c1ccc(F)cc1,11.2µM,u,u,-72.2,15.8µM
Cc1ccc(CN=c2c([N+](=O)[O-])nn(-c3ccc4c(c3)OCCO4)n2O)cc1,u,u,u,n,n
O=C(c1cc(COc2ccc(-n3cncn3)cc2)on1)N1CCCC1,x,n,x,n,n
CSC1=NC(C)(C)C=C(/C=C/c2ccc(Cl)cc2)N1,u,8.9µM,u,-74,20µM
CC(=O)N1C(=O)C(=C2C=C(C)OC(C)=C2)c2ccccc21,n,10µM,n,n,n
CCc1ccc(NC(=O)CSc2nc3n[nH]c(C)c3c(=N)n2-c2ccc(C)cc2)cc1,n,x,x,-91,n
Cc1cc(C)c(S(=O)(=O)NCCCn2ccnc2)cc1C,u,n,3.5µM,n,n
C=CCc1c(C)nc(SC)nc1Nc1ccc(C)cc1,u,10µM,u,u,n
CCN(c1ccccc1)S(=O)(=O)c1ccc(Cl)c(NC(=O)CSc2n[nH]c(N)n2)c1,n,u,n,-67,n
O=c1[nH]c2ccccc2n1C1CCN(CCCC(c2ccc(F)cc2)c2ccc(F)cc2)CC1,10.3µM!,2µM!,11.6µM!,u,u
COC(=O)CCCC1=CC2=C(c3ccccc3)C(=O)C(C)(OC(=O)C3CCCC3)C(=O)C2=CN1Cc1ccc2c(c1)OCO2 (stereo not given),x,n,n,-70,n
COC(=O)C1=C2CCCO[C@H]2[C@@H]2[C@@H](C)[C@H](OC)c3ccccc3[C@@H]12,x,x,n,x,x
O=C1CC(c2nc3ccccc3[nH]2)CN1Cc1ccccc1 (stereo not given),x,n,n,n,n
CCc1ccc(-c2cc(C)no2)cc1S(=O)(=O)NCc1ccc(OC)c(OC)c1,u,u,u,n,n
O=C(COc1ccccc1F)Nc1nnc(SCc2cc(=O)n3ccccc3n2)s1,n,x,x,n,n
CC(=O)Nc1ccc(S(=O)(=O)N2CCC(C(=O)c3ccc(Cl)cc3)CC2)cc1,u,u,u,-63,n
Cc1ccc(Cl)cc1N1CCN(C(=O)COc2ccc(S(=O)(=O)NC(C)C)cc2)CC1,x,10µM,x,-88.6,u
CN(CCc1ccccc1)C(=O)c1ccc(NC(=O)Cc2ccc(NC(=O)C3CCN(C(=O)C4CCCC4)CC3)cc2)cc1,x,n[8.37 µM],x,-71,u
Cn1cc(NC(=O)CCl)cn1,u,u,u,-84.2,u
C/C(CC(=O)N1CCCC1)=N\NC(=O)c1cc2ccccc2cc1O,x,n,x,u,n
SMILES,Lassa entry inh,HCV inhibitor,Marburg entry inh,HCMV inh,FMDV inh
Cc1cccc(-n2c(SCC(=O)Nc3ccccc3Cl)nc3n[nH]c(C)c3c2=N)c1,n,x,x,-62,u
COc1ccccc1OCC(=O)NNc1c2ccccc2nc2ccccc12,x,0.56µM,x,-92,n
Cc1ccc(NS(=O)(=O)c2c(C(=O)N3CCC(C)CC3)c(C)n(C)c2C)cc1Cl,n,x,x,n,n
O=[N+]([O-])c1nn(-c2ccc3c(c2)OCCO3)n(O)c1=NC1CCCCCC1,n,n,u,u,n
O=C(c1ccc(Cl)c(S(=O)(=O)N2CCCCC2)c1)N1CCCC1,n,n,n,n,n
Cc1ccc(NC(=S)NCCc2ccccc2)c(C)c1,n,u,n,u,n
CC(=O)N1c2ccc(S(=O)(=O)NCCC(=O)N(C)Cc3ccccc3)cc2CC1C (stereo not given),n,n,x,n,n
Cc1cccc(NC(=O)CN2CCOCC2)c1C,x,n,x,n,n
